Some test systems named below: EKVX NSCLC; SN12C renal; UO-31 renal; ACHN renal; A498 renal; CCRF-CEM leukemia; MOLT-4 leukemia; TK-10 renal; CAKI-1 renal.
Holding throughout (experiment): NCI-60 one-dose screen, 48 h (100 = growth as untreated, 0 = no growth, -100 = all killed)
What all share (details): 10 µM unless noted

Where “and” joins values, the source holds several entries; their conditions need not be identical. Identical values can stand only once. Compounds without any hit were thinned out: in the full panel of roughly 83,000, 20% have a hit.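 Testing used 96-well plates and a 48-hour single-concentration exposure. Example: -40 means 40% of the starting cells died.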 Calls of active or inactive are those of the source. Rule for the calls: active = growth percent below 10; inactive = the rest.

For the compound `NC(=S)N/N=C1\c2ccccc2-c2c(F)c(F)c(F)c(F)c21`, the growth with EKVX NSCLC was 87.3% (inactive); with SN12C renal, 70.6% (inactive); in the experiment with UO-31 renal, 68.9% (inactive); in the experiment on ACHN renal it was 65.7% (inactive); in the experiment with A498 renal, 105% (inactive); with CCRF-CEM leukemia, -28.1% (active). The growth in the experiment with MOLT-4 leukemia is -18% (active).
Take `Cc1cc(=O)[nH]n1-c1cc(Cl)ccc1N`: the growth in the experiment on EKVX NSCLC is 117% (inactive); with SN12C renal it was 110% (inactive); in the experiment with UO-31 renal it was 89.3% (inactive); in the experiment with TK-10 renal, 98.1% (inactive); with ACHN renal it was 100% (inactive); in the experiment on A498 renal, 120% (inactive). Further, the growth with MOLT-4 leukemia is 112% (inactive).
For `CC(=O)Nc1ccc(Sc2ccc([N+](=O)[O-])o2)cc1`, the growth with EKVX NSCLC is 76.4% (inactive); in the experiment on SN12C renal it was 54.2% (inactive); with UO-31 renal, 24.2% (inactive); in the experiment with TK-10 renal it was 64.9% (inactive); in the experiment on ACHN renal, -28.1% (active); with A498 renal, 120% (inactive). In addition, the growth in the experiment with MOLT-4 leukemia was 33.2% (inactive).
As for `CNc1ccc(Br)cc1-c1n[nH]c(=O)[nH]c1=O`, the growth in the experiment on SN12C renal is 108% (inactive); in the experiment with UO-31 renal, 71.3% (inactive); in the experiment with ACHN renal, 94.6% (inactive); in the experiment with CAKI-1 renal it was 76% (inactive); with A498 renal it was 89.7% (inactive); with CCRF-CEM leukemia, 102% (inactive). For the same compound, the growth in the experiment on MOLT-4 leukemia was 99.5% (inactive).
`COC(=O)/C=C1/CCC2C3CCC4=CC(=O)C(Br)CC4(C)C3C(=O)CC12C` (stereo unspecified): the growth with EKVX NSCLC is 98% (inactive); in the experiment on SN12C renal it was 82.9% (inactive); in the experiment with UO-31 renal, 81.1% (inactive); with ACHN renal, 72.5% (inactive); in the experiment with CAKI-1 renal, 73.9% (inactive); in the experiment with A498 renal, 117% (inactive). The growth in the experiment on CCRF-CEM leukemia was 5.9% (active); in the experiment with MOLT-4 leukemia, 52.3% (inactive).
In the case of `O=C1NC(=O)C(CSc2ccccc2)(c2ccccc2)N1` (stereo unspecified), the growth with EKVX NSCLC is 110% (inactive); in the experiment on SN12C renal it was 103% (inactive); in the experiment with UO-31 renal, 88.9% (inactive); in the experiment with ACHN renal it was 101% (inactive); in the experiment with CAKI-1 renal, 87.7% (inactive); in the experiment on A498 renal, 122% (inactive). Further, the values for the growth with CCRF-CEM leukemia and in the experiment with MOLT-4 leukemia were 97.1% (inactive) and 97.8% (inactive), respectively.
In the case of `C=C1CC[C@@H]2[C@@](C)(CCC[C@]2(C)C(=O)O)[C@@H]1CC[C@H](CO)CCO`, the growth with EKVX NSCLC was 108% (inactive); in the experiment on SN12C renal, 103% (inactive); in the experiment with UO-31 renal it was 79.5% (inactive); with TK-10 renal, 99.4% (inactive); with ACHN renal it was 106% (inactive); with CAKI-1 renal, 101% (inactive). Besides, the values for the growth in the experiment with A498 renal, with CCRF-CEM leukemia and with MOLT-4 leukemia were 107% (inactive), 102% (inactive) and 88.2% (inactive), respectively.
In the case of `O=C(O)C[C@H](O)C[C@H](O)/C=C/c1c(C2CC2)nc2ccccc2c1-c1ccc(F)cc1`, the growth in the experiment with EKVX NSCLC is 93.6% (inactive); with SN12C renal, 30.3% (inactive); in the experiment on UO-31 renal it was 73.3% (inactive); in the experiment on TK-10 renal, 111% (inactive); in the experiment with ACHN renal, 39.7% (inactive); in the experiment with CAKI-1 renal it was 26.1% (inactive). Moreover, the growth was -28.9% (active) in the experiment with A498 renal and 110% (inactive) in the experiment on MOLT-4 leukemia.
Turning to `Oc1ccccc1/C=N/Nc1nc2ccccc2s1`, the growth with EKVX NSCLC is 61.9% (inactive); in the experiment on SN12C renal, 48.8% (inactive); in the experiment on UO-31 renal, 19.7% (inactive); with TK-10 renal, 95.1% (inactive); with CAKI-1 renal, 7.12% (active); in the experiment on A498 renal, 78.3% (inactive). The growth with MOLT-4 leukemia is 41.2% (inactive).
For the compound `O=C(CC(O)c1ccccc1)Nc1ccccn1` (stereo unspecified), the growth was 93.1% (inactive) in the experiment on SN12C renal; 77.1% (inactive) with UO-31 renal; 97.9% (inactive) with TK-10 renal; 111% (inactive) in the experiment on ACHN renal; 102% (inactive) in the experiment with A498 renal; 88.9% (inactive) in the experiment with CCRF-CEM leukemia. Besides, the growth in the experiment on MOLT-4 leukemia is 79% (inactive).
Regarding `CON=C1C[C@]2(C[C@@H]3C[C@@H](C/C=C(\C)C[C@@H](C)/C=C/C=C4\CO[C@@H]5[C@H](O)C(C)=C[C@@H](C(=O)O3)[C@]45O)O2)O[C@H](/C(C)=C/C(C)C)[C@H]1C`, the growth in the experiment with EKVX NSCLC was 20% (inactive); in the experiment with SN12C renal, 55% (inactive); with UO-31 renal it was 24% (inactive); in the experiment on TK-10 renal, 81.9% (inactive); in the experiment on ACHN renal, 44.3% (inactive); in the experiment on A498 renal, 38.3% (inactive). Moreover, the figures for the growth in the experiment on CCRF-CEM leukemia and in the experiment on MOLT-4 leukemia were 38.2% (inactive) and -20.4% (active), respectively.
For the compound `CCCCCCCCCCCCCC1=C(O)C(=O)C(CC2=C(O)C(=O)C(CCCCCCCCCCCCC)=C(O)C2=O)=C(O)C1=O`, the growth in the experiment on TK-10 renal is 33% [100 µM] (inactive) and -1.5% [100 µM] (active).
In the case of `Cc1ccc(C(=O)O[C@H](C(=O)O)[C@H](OC(=O)c2ccc(C)cc2)C(=O)O)cc1`, the growth in the experiment on UO-31 renal is 85.1% (inactive).
Turning to `N#CC1C(=O)N(c2ccccc2)NC12OC(=O)c1ccncc12` (stereo unspecified), the growth in the experiment on TK-10 renal was 88.7% [20 µM] (inactive) and 4.38% [20 µM] (active).
`CC(C)(C)[Si](C)(C)OC1[C@@H](O[Si](C)(C)C(C)(C)C)[C@@H](CNC(=O)NC(=O)C(F)(F)F)O[C@H]1n1cnc2c(NC(=O)Nc3ccccc3)ncnc21` (stereo partly specified): the growth was 81.1% (inactive) in the experiment on SN12C renal; -24.2% (active) with UO-31 renal; 76.2% (inactive) in the experiment with ACHN renal; 16.6% (inactive) in the experiment with CAKI-1 renal; 96.9% (inactive) in the experiment with A498 renal; -41.7% (active) with MOLT-4 leukemia.
For the compound `O=c1nc(NO)[nH]c(=O)n1Cc1ccccc1`, the growth with SN12C renal is 113% (inactive); in the experiment with UO-31 renal, 90.3% (inactive); in the experiment on CAKI-1 renal it was 93.1% (inactive); in the experiment with A498 renal it was 100% (inactive); in the experiment on CCRF-CEM leukemia, 108% (inactive); in the experiment on MOLT-4 leukemia, 109% (inactive).
Regarding `CCOc1cc2c(cc1O)C(=O)C[C@@H]1[C@@H]2CC[C@]2(C)[C@@H](O)CC[C@@H]12`, the growth with TK-10 renal was 38.8% [100 µM] (inactive) and -2.4% [100 µM] (active).
Turning to `O=c1[nH]c(=S)[nH]c(=O)n1Cc1cccc2ccccc12`, the growth in the experiment on SN12C renal is 101% (inactive); in the experiment on UO-31 renal it was 93% (inactive); with ACHN renal it was 97.7% (inactive); with CAKI-1 renal, 86.9% (inactive); with A498 renal it was 85.4% (inactive); in the experiment on CCRF-CEM leukemia it was 105% (inactive). Also, in the experiment on MOLT-4 leukemia, the growth was 99.7% (inactive).
For the compound `CC1=CN2C(=NC3=C(CCCC/C3=C\c3ccccc3)C2c2ccccc2)S1` (stereo unspecified), the growth was 96.3% (inactive) with SN12C renal; 78.1% (inactive) with UO-31 renal; 96.3% (inactive) in the experiment on CAKI-1 renal; 117% (inactive) in the experiment on A498 renal; 99.8% (inactive) with MOLT-4 leukemia.

The values are drawn from PubChem BioAssay (NCI).
